Of roughly 7,900 targets only a part is listed; those with a hit were picked by preference. About 0.6% of all pairs of compound and target were hits. Unmarked numbers belong to inactive results.
Assays:
Assay in all cases: log2 fold change, soluble protein after heating vs DMSO (PISA); higher = thermal stabilisation; K562 cells, 10 uM, 30 min; active = over 0.2 and 3.5 SD of the protein, either way, in both replicates (recomputed)
[1] = compound: CC[C@@H]1C(=O)N(C)c2cnc(Nc3ccc(C(=O)NC4CCN(C)CC4)cc3OC)nc2N1C1CCCC1
Method in brief: (§1)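 Soluble protein was defined as the supernatant after 21,000xg for 90 min. It came from K562 cells at 2×10^6 cells/mL given 10 μM compound for 30 min, heated in aliquots for 3 min across 48°C-58°C, pooled, and extracted in PBS with 0.5% NP-40 at 4°C, and was quantified by TMTpro 16plex LC-MS/MS with equalised channel sums. Thermal stability against control samples, from duplicates, is reported as log2 fold change.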

volasertib = compound: CC[C@@H]1C(=O)N(C)c2cnc(Nc3ccc(C(=O)N[C@H]4CC[C@H](N5CCN(CC6CC6)CC5)CC4)cc3OC)nc2N1C(C)C [volasertib]
Method in brief: as §1

[2] = compound: CC[C@H](C)N1C=C(C2=C(C=C(C=C21)C3=CN=C(C=C3)N4CCNCC4)C(=O)NCC5=C(C=C(NC5=O)C)C)C
Method in brief: as §1

epoxomicin = compound: CC[C@H](C)[C@@H](C(=O)N[C@@H]([C@@H](C)O)C(=O)N[C@@H](CC(C)C)C(=O)[C@]1(CO1)C)NC(=O)[C@H]([C@@H](C)CC)N(C)C(=O)C [epoxomicin]
Method in brief: as §1

[3] = compound: CCn1c(C(=O)N(C2CC2)C2CC2)cc2c3c(ncn3C)c(Nc3cc(C)n(C)n3)nc21
Method in brief: as §1

[4] = compound: CCn1cc(-c2ccnc3[nH]c(-c4cccc(CN(C)C)c4)cc23)c(-c2ccc(NC(=O)N(C)C)cc2)n1
Method in brief: as §1

[5] = compound: CN(C)CC(=O)Nc1ccc2[nH]c(=O)c3ccccc3c2c1
Method in brief: as §1

rosiglitazone = compound: CN(CCOC1=CC=C(C=C1)C[C@H]2C(=O)NC(=O)S2)C3=CC=CC=N3 (racemic) [rosiglitazone]
Method in brief: as §1

[6] = compound: CN1C2=C(C3=C1C(=O)N(N=C3)CC4=CC(=CC=C4)N)SC(=C2)S(=O)C
Method in brief: as §1

[7] = compound: CN1CCC(CNc2ccc3ncc(-c4cccc(OC(F)(F)F)c4)n3n2)CC1
Method in brief: as §1

Chain of UniProt Q96EV2 (Q96EV2 whole entry, looked up): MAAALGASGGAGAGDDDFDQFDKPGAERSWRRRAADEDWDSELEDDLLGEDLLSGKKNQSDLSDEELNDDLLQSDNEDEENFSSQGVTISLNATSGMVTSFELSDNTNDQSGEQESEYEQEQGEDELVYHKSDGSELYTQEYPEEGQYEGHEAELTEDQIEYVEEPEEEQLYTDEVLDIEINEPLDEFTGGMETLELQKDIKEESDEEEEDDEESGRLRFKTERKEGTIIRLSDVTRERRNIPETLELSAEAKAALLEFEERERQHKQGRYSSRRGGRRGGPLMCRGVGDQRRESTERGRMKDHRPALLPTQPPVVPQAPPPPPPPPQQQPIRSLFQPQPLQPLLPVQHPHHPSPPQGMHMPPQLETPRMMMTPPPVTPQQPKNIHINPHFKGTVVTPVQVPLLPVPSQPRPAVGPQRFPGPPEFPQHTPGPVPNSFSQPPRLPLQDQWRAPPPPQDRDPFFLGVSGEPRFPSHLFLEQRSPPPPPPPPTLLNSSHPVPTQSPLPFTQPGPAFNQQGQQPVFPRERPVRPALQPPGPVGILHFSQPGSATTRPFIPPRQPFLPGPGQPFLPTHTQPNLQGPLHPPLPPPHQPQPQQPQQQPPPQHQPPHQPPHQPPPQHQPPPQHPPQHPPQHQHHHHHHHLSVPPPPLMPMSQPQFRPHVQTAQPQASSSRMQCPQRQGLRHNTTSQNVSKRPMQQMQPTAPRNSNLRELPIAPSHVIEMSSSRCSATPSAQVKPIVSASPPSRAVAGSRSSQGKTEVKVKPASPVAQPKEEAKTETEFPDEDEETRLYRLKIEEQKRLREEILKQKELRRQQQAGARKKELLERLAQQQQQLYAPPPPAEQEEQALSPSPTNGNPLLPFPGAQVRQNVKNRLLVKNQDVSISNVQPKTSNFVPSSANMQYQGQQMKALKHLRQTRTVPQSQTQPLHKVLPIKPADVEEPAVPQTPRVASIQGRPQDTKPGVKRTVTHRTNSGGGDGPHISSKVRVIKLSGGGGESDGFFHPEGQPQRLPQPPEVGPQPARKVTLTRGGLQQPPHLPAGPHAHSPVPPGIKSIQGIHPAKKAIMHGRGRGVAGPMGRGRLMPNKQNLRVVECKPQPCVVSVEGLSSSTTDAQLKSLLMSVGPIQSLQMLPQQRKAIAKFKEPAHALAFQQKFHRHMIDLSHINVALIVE
Chain of UniProt P46063 (P46063 whole entry, looked up): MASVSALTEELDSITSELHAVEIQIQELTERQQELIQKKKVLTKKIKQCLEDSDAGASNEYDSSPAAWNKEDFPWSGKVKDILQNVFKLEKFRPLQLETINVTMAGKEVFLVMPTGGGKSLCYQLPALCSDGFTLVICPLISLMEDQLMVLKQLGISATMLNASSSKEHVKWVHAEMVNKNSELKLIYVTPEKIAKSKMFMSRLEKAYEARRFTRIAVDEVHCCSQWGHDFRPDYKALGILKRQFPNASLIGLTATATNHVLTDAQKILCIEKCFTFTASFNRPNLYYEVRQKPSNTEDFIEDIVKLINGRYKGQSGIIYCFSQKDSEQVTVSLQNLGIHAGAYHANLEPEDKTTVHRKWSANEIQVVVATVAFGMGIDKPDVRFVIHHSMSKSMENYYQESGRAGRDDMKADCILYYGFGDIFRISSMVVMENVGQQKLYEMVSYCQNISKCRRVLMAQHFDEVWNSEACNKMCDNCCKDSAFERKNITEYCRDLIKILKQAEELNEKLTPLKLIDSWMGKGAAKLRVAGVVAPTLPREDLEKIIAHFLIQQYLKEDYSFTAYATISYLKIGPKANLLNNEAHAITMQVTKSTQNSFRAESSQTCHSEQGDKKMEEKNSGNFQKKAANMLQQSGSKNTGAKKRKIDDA
Chain of UniProt Q15418 (Q15418 whole entry, looked up): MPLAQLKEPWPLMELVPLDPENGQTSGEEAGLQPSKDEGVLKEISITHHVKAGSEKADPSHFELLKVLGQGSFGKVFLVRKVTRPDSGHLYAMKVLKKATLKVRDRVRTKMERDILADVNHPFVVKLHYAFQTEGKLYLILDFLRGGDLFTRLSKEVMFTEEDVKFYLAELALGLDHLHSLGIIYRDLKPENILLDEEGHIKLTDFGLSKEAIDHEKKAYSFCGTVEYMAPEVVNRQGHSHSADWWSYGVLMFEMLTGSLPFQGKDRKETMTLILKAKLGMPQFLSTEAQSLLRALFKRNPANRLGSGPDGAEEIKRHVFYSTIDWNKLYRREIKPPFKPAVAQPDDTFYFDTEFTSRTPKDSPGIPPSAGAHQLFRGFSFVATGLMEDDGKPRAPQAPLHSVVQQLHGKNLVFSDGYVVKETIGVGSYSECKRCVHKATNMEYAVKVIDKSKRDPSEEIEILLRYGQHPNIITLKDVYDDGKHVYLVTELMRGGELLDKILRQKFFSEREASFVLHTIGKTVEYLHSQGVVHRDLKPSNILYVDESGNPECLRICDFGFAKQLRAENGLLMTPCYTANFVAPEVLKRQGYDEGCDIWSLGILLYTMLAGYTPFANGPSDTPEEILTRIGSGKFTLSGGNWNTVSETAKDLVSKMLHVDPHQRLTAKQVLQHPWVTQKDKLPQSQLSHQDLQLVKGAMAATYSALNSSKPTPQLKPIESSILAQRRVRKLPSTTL
Chain of UniProt P49756 (P49756 whole entry, looked up): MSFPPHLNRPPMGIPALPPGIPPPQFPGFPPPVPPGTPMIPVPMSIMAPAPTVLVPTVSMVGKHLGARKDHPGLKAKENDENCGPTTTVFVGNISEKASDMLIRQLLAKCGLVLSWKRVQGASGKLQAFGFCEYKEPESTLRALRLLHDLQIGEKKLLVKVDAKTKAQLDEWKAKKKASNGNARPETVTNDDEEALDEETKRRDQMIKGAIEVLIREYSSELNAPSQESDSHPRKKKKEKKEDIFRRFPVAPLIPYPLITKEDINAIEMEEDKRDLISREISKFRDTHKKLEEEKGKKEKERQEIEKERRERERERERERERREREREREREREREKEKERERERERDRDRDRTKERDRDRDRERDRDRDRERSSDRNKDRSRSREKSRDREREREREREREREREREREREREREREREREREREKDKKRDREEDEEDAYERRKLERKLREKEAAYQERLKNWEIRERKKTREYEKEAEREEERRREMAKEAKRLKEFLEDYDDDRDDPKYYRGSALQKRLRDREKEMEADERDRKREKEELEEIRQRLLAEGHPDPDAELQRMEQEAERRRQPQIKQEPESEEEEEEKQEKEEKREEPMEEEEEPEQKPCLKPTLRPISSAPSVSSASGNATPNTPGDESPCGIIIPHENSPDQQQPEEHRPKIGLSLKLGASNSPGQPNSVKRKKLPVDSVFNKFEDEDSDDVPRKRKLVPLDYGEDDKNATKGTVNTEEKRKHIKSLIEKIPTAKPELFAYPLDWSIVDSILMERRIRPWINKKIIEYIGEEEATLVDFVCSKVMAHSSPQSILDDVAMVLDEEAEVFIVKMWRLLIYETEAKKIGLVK
Chain of UniProt Q9BVS4 (Q9BVS4 whole entry, looked up): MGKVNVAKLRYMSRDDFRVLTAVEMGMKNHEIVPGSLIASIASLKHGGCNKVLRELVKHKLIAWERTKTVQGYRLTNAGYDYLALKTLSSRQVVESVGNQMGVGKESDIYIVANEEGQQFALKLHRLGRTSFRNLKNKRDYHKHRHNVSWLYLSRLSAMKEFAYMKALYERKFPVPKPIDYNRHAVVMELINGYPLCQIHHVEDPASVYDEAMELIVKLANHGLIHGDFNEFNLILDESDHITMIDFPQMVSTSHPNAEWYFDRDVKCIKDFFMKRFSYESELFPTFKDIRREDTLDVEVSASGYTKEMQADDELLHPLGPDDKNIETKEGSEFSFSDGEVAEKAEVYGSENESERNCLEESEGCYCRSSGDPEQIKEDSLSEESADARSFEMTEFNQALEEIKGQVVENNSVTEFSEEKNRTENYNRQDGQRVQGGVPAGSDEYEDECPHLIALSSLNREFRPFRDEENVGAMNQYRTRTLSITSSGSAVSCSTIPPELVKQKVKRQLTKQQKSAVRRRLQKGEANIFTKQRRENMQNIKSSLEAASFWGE
Chain of UniProt Q9GZR1 (Q9GZR1 whole entry, looked up): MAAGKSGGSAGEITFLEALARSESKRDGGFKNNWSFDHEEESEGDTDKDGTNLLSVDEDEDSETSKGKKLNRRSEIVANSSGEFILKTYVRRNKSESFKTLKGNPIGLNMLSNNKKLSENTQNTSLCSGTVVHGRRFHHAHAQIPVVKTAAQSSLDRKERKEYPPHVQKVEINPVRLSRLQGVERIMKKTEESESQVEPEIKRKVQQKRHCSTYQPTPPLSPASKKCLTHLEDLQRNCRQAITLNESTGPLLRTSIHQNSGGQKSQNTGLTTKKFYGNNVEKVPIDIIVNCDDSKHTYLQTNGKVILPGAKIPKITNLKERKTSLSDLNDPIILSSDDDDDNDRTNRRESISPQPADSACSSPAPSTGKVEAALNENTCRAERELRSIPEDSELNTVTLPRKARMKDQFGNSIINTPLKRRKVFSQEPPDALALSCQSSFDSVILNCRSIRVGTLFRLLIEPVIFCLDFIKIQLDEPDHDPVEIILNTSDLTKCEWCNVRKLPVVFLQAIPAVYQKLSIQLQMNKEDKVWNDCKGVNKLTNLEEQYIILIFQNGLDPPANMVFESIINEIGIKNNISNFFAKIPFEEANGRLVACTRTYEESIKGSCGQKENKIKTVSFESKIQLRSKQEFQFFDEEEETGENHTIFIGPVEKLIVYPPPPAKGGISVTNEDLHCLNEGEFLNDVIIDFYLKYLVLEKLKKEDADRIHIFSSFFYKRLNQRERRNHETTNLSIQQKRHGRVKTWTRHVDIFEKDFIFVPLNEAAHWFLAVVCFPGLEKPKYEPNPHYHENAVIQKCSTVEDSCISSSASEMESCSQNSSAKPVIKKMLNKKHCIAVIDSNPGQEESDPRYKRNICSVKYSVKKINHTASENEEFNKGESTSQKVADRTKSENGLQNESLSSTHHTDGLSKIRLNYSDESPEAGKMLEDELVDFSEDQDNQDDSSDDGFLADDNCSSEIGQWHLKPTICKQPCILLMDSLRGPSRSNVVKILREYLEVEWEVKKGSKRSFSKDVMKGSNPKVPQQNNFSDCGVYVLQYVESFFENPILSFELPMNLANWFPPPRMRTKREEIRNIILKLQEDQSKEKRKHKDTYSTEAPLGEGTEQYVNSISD

Target	log2 fold change [1]	log2 fold change (volasertib)	log2 fold change [2]	log2 fold change (epoxomicin)	log2 fold change [3]	log2 fold change [4]	log2 fold change [5]	log2 fold change (rosiglitazone)	log2 fold change [6]	log2 fold change [7]
RRP9 (UniProt O43818)	0.09	0.148	-0.049	-0.107	-0.017	0.136	-0.113	-0.129	0.039	0.236
RBM33 (UniProt Q96EV2)	-0.101	-0.105	0.035	0.022	0.012	-0.005	-0.025	-0.024	0.023	0.004
SENP6 (UniProt Q9GZR1)	-0.086	-0.07	-0.044	-0.039	0.029	-0.022	-0.017	0.004	-0.014	-0.038
RAVER1 (UniProt E9PAU2)	-0.222	-1.93 (active)	0.13	0.147	-0.058	-0.006	0.174	0.056	-0.007	-0.375
RBM25 (UniProt P49756)	0.024	-0.239	-0.019	0.015	-0.104	0.074	0.041	-0.019	0.086	-0.07
RPS2 (UniProt P15880)	0.168	0.348	0.021	-0.191	0.045	0.119	-0.108	-0.092	0.195	0.086
SGPL1 (UniProt O95470)	0	-0.04	-0.002	-0.066	0.01	0.009	-0.023	-0.061	0.047	0.189
SERPINA7 (UniProt P05543)	0.055	0.309	0.044	-0.68 (active)	0.073	0.036	-0.123	-0.014	0.255	0.279
SCPEP1 (UniProt Q9HB40)	-0.608 (active)	-1.44 (active)	-0.022	0.044	0.011	-0.095	-0.001	0.019	0.019	-0.846 (active)
RPS6KA1 isoform 2 (UniProt Q15418)	-0.223	-0.212	0.053	0.071	0.127	-0.146	0.026	0.044	-0.032	-0.438 (active)
RIOK2 (UniProt Q9BVS4)	0.133	0.267	0.015	-0.032	0.019	-0.013	-0.038	0.014	0.085	0.202
RECQL (UniProt P46063)	-0.032	-0.014	0.002	0	0.009	-0.021	0.016	0.032	-0.076	0.058
RIOK3 (UniProt O14730)	0.084	0.04	-0.01	0.072	0.001	-0.053	-0.011	0.024	-0.023	-0.041
RCOR1 (UniProt Q9UKL0)	0.116	0.001	0.212	0.002	-0.002	-0.033	0.006	0.077	-0.024	-0.037
RBM22 (UniProt Q9NW64)	-0.027	-0.3 (active)	0.002	-0.009	-0.018	0.061	-0.058	0.005	0.011	-0.003

From the supplement of paper PMC10849652
